Test results: PubChem BioAssay AID504500 (NMMLSC, 2011)
Potency and affinity values are given separately. Active and inactive are the calls of the source.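 How the source made its calls: active means compounds whose curve fit is tight, with span above 25% and half-effect concentration below 10 µM; inactive means the rest.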

biological target: Beta-adrenergic receptor kinase 1 (Homo sapiens) (UniProt P25098); assay: aptamer displacement from bead-bound GRK2 – biochemical, cherry pick 1, bead flow cytometry, dose response (AID 504500); settings: bead-bound biotinylated GRK2, FAM-aptamer displacement; series mostly up to 33 µM
Sequence (P25098 whole entry, looked up): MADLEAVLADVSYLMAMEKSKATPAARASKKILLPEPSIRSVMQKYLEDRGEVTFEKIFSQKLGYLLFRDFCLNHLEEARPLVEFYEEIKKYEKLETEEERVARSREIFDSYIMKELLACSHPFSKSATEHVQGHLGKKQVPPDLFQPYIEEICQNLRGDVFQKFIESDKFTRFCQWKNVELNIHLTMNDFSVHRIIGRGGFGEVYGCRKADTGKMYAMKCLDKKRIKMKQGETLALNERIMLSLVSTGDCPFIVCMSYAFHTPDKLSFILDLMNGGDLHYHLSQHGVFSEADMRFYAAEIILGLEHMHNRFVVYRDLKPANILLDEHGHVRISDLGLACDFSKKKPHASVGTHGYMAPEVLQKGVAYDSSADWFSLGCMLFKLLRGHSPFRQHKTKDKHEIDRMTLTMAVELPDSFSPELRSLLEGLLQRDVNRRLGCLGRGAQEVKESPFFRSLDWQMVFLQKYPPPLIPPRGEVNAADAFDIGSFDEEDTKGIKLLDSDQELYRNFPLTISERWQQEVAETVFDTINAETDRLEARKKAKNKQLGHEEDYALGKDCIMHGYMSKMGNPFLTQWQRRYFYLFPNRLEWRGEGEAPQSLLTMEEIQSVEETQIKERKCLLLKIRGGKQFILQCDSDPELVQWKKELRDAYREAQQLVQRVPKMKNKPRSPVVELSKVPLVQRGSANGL

outcome, inactive:
C=C(C)C(=O)Nc1cccc(C2=NOC3(C2)C[C@@H](C(N)=O)N(C(=O)/C=C/CC)C3)c1 (some centres undefined), COc1ccc(NC(=O)CCS(=O)(=O)c2ccc(Br)s2)cc1, CC(=O)N1CCCc2cc(S(=O)(=O)CCC(=O)N3CCN(c4cccc(C)c4)C(C)C3)ccc21 (centres undefined), COC(=O)c1ccc(NC(=O)CCS(=O)(=O)c2ccc(Br)cc2)cc1, COc1cc(/C=C2\CCc3c2nc2ccccc2c3C(=O)O)cc(OC)c1OC, CNC(=O)c1[nH]cnc1C(=O)Nc1ccc(F)cc1, O=C(CCS(=O)(=O)c1ccc(Br)cc1)NCc1cccs1, CCOc1ccccc1NC(=O)CCS(=O)(=O)c1ccc(Br)cc1, COc1ccc2nc(SCC(=O)Nc3ccc4c(c3)OCCO4)[nH]c2c1, CCOC(=O)c1sc(NCc2ccco2)c(-c2nc3ccccc3s2)c1N, C=C(C)C(=O)Nc1cccc(C2=NOC3(C2)C[C@@H](C(N)=O)N(C(=O)/C=C/C=C/C)C3)c1 (some centres undefined), O=C(CCS(=O)(=O)c1ccc(Br)s1)N1CCc2ccccc21, CCN1/C(=C/C=C/c2sc3ccccc3[n+]2CC)Sc2ccccc21, Cc1cc2ccccc2n1CCNC(=O)C(C)Oc1ccccc1 (centres undefined)
